Results published in the supplement of paper PMC3334620.
The full ranking holds about 33,000 sequences; the median of “E-score (-0.5 to 0.5)” is about -0.016, and the highest 2% start at about 0.31. This is one part of a sample in which the highest values are shown more often than they occur.

Target: Cst6 (UniProt P40535)
Assay: PBM E-score (8-mer binding enrichment) (E-score (-0.5 to 0.5)); higher = stronger / more preferred TF binding
Conditions: protein concentration: 200 nM; construct: GST-DNA-binding domain
Method in brief: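 Masliner-normalised scans of fluorescent anti-GST signal were the basis for scoring. That signal came from GST-tagged yeast transcription factors applied at about 100-200 nM to double-stranded universal all-10-mer Agilent arrays on fresh or once-stripped slides. Each ungapped eight-base word, pooled with its reverse complement, received an E-score from the Universal PBM Analysis Suite.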

Sequence of UniProt P40535 (P40535 whole entry): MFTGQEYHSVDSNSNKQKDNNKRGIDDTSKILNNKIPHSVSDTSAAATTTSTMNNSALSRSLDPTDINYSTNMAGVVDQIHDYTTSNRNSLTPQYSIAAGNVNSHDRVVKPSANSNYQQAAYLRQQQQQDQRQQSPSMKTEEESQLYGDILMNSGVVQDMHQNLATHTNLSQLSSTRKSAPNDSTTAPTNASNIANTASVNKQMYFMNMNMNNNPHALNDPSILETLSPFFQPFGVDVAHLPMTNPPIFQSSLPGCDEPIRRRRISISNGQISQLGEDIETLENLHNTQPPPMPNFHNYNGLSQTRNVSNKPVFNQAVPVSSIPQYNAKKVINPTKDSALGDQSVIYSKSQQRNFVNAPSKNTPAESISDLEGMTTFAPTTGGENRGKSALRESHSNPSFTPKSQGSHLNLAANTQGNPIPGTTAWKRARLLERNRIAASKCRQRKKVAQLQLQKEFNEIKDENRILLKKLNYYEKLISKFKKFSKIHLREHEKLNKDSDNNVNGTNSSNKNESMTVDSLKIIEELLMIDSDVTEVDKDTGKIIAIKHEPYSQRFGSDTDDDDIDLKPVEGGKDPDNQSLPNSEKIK

| Sequence | PBM E-score |
| --- | --- |
| ATTATGTC | 0.359 |
| CAAAGGTG | -0.0715 |
| CACGTCCC | -0.216 |
| AGCTAAAG | -0.0194 |
| CTCATCGA | -0.0055 |
| TCACGTCA | 0.49 |
| AAATATCA | 0.139 |
| ACGGTCAC | 0.152 |
| CTATTCAA | 0.197 |
| CTCCGTAA | -0.0462 |
| CATGACGC | 0.455 |
| ATTATGCG | 0.217 |
| GTGCGGAA | -0.0138 |
| CGGTCATA | 0.298 |
| CTCCTAGA | -0.09 |
| AACTAATA | 0.336 |
| ATTACGTA | 0.49 |
| AACTGCTC | -0.0302 |
| ATACGTCG | 0.215 |
| CCTTCCGA | -0.149 |
| CTGCTCCC | -0.174 |
| ACATGGGT | 0.00268 |
| ACAACCAG | 0.0122 |
| CGTACGTA | 0.306 |
| CGTAATGA | 0.402 |

| Sequence | PBM E-score |
| --- | --- |
| AGACGTAG | -0.133 |
| CATGACGA | 0.438 |
| CCTAAGCA | -0.0807 |
| CAATGAAG | 0.0658 |
| GGAGCATA | -0.00076 |
| AGCTCATA | 0.124 |
| GCCGCGGC | 0.31 |
| ATTGCTCC | -0.0682 |
| GCGTTAAA | -0.0116 |
| AAGAATTG | 0.182 |
| CAACAGCC | 0.153 |
| CAACGTAC | 0.0567 |
| GCCGTCAC | 0.334 |
| GGTAATAC | 0.111 |
| CTTCGTCC | -0.155 |
| CTGAAATC | 0.0366 |
| ATACGTTC | 0.0426 |
| CGTATGGC | 0.23 |
| ATGTAAGA | 0.339 |
| CTTCCCAC | 0.0313 |
| GTCGTCGA | -0.00727 |
| CATACGCA | 0.147 |
| TAACCAGA | -0.0457 |
| AGTAATTA | 0.175 |
| CTACGTCC | -0.0878 |

| Sequence | PBM E-score |
| --- | --- |
| TCCCCACA | -0.103 |
| ATCGCGTG | 0.0786 |
| GTATGTTA | 0.182 |
| AATAAGAA | 0.312 |
| CAAGACCC | -0.197 |
| CAAAAAAA | 0.32 |
| CGATTGTA | 0.0905 |
| ATGTCTGG | -0.0099 |
| AACGTACA | 0.0856 |
| GCCAACCA | -0.0975 |
| AATATGTG | 0.25 |
| ATGTCAAT | 0.26 |
| ATTAAGCG | 0.108 |
| AACGTAAT | 0.453 |
| ATGAGACG | -0.0685 |
| ACCGCCGT | 0.209 |
| CGGTGACG | 0.476 |
| CTTATTAC | 0.231 |
| CAATTACA | 0.223 |
| ACGATCAA | 0.135 |
| CCACGTAA | 0.275 |
| GTATGTAA | 0.282 |
| CAGCGCCC | -0.0102 |
| CTGACCTA | -0.0164 |
| ACCGTATA | -0.0183 |

| Sequence | PBM E-score |
| --- | --- |
| AATTACAC | 0.116 |
| AATTACCG | 0.196 |
| CCTGGGAA | -0.136 |
| CGCGGCAC | 0.324 |
| ACGGCAAA | 0.28 |
| AGTTTGAC | 0.0432 |
| GGAGATTA | 0.13 |
| CGCTGCGA | 0.0077 |
| ACCCCTTG | -0.33 |
| CCCAGGGC | -0.337 |
| ATGTGGGG | -0.237 |
| GACATCAC | 0.431 |
| GAACGTCA | 0.442 |
| GACATCAA | 0.327 |
| CAGGGTTA | -0.124 |
| ATGTAAAC | 0.269 |
| GAATTCAC | 0.0689 |
| CAACCTTA | 0.0972 |
| CCCAAAAC | 0.105 |
| ATTGATTG | 0.237 |
| CGTTATGA | 0.0852 |
| ATTGAGGG | -0.186 |
| GGGTTAAA | -0.06 |
| AGCATCAT | 0.251 |
| ATACGTCC | 0.061 |

| Sequence | PBM E-score |
| --- | --- |
| CAATTACC | 0.138 |
| AGGACAAC | 0.0452 |
| CAGATACG | 0.0888 |
| CTTACGTA | 0.466 |
| AGTCATGC | -0.0259 |
| ACGCCACG | 0.0785 |
| TCGTCAGA | 0.124 |
| AATTACCC | 0.0706 |
| AATTATCA | 0.356 |
| TTAAAAAA | 0.306 |
| CATACGGA | 0.049 |
| AATGACTA | 0.041 |
| CTACGTAG | 0.137 |
| CGGATGAA | 0.127 |
| CCGTATAC | -0.015 |
| CGGATGTA | -0.0158 |
| CGCGCGAG | 0.0316 |
| AAACGGCT | 0.105 |
| AATGACAA | 0.267 |
| AGGTAAGG | -0.132 |
| ACGATGAC | 0.387 |
| GCACGTAA | 0.232 |
| GGTAATAA | 0.247 |
| AGTCCTTA | -0.0772 |
| CTGACGAA | 0.29 |

| Sequence | PBM E-score |
| --- | --- |
| ACAAGCGT | 0.0465 |
| AAGTGACA | 0.357 |
| ACACTCCC | -0.177 |
| AATAAGAT | 0.232 |
| ATGCCGCA | 0.353 |
| AGTAATAA | 0.302 |
| ACTAAAGC | 0.0156 |
| ACGGTGAG | -0.0622 |
| AAGCCCGG | -0.209 |
| GCCGTGAA | 0.184 |
| ATATTACG | 0.415 |
| CAATACAA | 0.15 |
| CCGTCACG | 0.176 |
| TAACGTGA | 0.284 |
| CTTCATAA | 0.182 |
| AGGCGGCG | 0.204 |
| GGGGTAAA | 0.0414 |
| CCGTGACG | 0.417 |
| CTAATCTA | -0.0326 |
| ATATGACC | 0.108 |
| CAAAAATG | 0.133 |
| GGACATCA | 0.188 |
| CATTTAAA | 0.279 |
| TGAAGTCA | 0.372 |
| CTAAAGGC | 0.0355 |

| Sequence | PBM E-score |
| --- | --- |
| GATCATGC | -0.137 |
| GGGCTCGA | -0.112 |
| CTCACCAA | 0.102 |
| CGATTACA | 0.13 |
| AGGTCACA | -0.0345 |
| ACACGTCT | 0.0155 |
| CCAATAAC | 0.135 |
| AGATGTCA | 0.298 |
| TACGTATA | 0.328 |
| ATATTTAA | 0.355 |
| CCTTATGA | 0.159 |
| AAGTAAGT | 0.116 |
| CACGTAAA | 0.181 |
| AATACGAC | 0.0982 |
| AAGGCGCT | 0.118 |
| AGGCGCGA | 0.205 |
| AACGCAAG | 0.00296 |
| GCGCTGCA | -0.0118 |
| AAGTCACC | 0.188 |
| AGGACTGG | -0.203 |
| TACTCCCA | -0.0234 |
| ATATCATC | 0.337 |
| AATGATTA | 0.344 |
| AACTCTGT | 0.0458 |
